The nature of experiment [1]: anti-His antibody binders, primary screen, artefact control for SMM control protein annotation, biochemical, small-molecule microarray, 635 nm fluorescence (AID 1128).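 Also: score merges feature fluorescence with signal-to-noise for each printed compound spot.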 As to conditions: anti-His Alexa647 antibody binding, higher = more signal.
Experiment [2] deals with Human papillomavirus type 1a E7 protein (residues 1-88). The experiment can be described thus: HPV1a E7 small-molecule binders, primary screen, biochemical, small-molecule microarray, residues 1-88, 635 nm (AID 1129). The following applies: small-molecule microarray binding, fluorescence 635 nm; higher = more signal.
Experiment [3] addresses Focal adhesion kinase 1 (Homo sapiens) (UniProt Q05397). Kind of experiment: small-molecule microarray binders of FAK, primary screen, biochemical, 635/667 nm fluorescence, BSA, DTT (AID 1130).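 Also: composite of spot emission at 667 nm and signal to noise over triplicate slides.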 The following applies: PTK2 binding, 635 nm fluorescence, higher = more signal.
For experiment [4], the system named is Fibrinogen (Alexa647-labelled). The experiment can be described thus: fibrinogen binders on compound microarrays, profiling panel, artefact control for SMM control-protein annotation, biochemical, small-molecule microarray, 635/667 nm fluorescence (AID 1131).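 Also: z-score merges 667 nm fluorescence with per-spot signal-to-noise over triplicate slides.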 As to conditions: fibrinogen-A647 binding fluorescence, higher = more signal.
Experiment [5] has as its target Follistatin (Homo sapiens) (UniProt P19883). The experiment can be described thus: follistatin binders on small-molecule microarrays, primary screen, biochemical, small-molecule microarray, 635/667 nm fluorescence (AID 1132). The following applies: FST binding, 635 nm fluorescence, higher = more signal.
Experiment [6] addresses Fibroblast growth factor 2 (Homo sapiens) (UniProt P09038). The experiment can be described thus: FGF2 binders on small-molecule microarrays, primary screen, biochemical, small-molecule microarray, 635/667 nm fluorescence (AID 1133). As to conditions: small-molecule microarray binding, FGF2, fluorescence 635/667; higher = more signal.
The nature of experiment [7]: mitochondrial membrane potential change in A549 cells, profiling panel, cell-based, JC-1 fluorescence, basal, 24 h, 100 nL (AID 1138).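 Also: A549 lung adenocarcinoma cells under basal conditions with no added stimulus; test concentration not given here.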 As to conditions: higher = more signal.
Experiment [8] concerns Lefty1. Kind of experiment: Lefty1 binders on small-molecule microarrays, primary screen, biochemical, small-molecule microarray, 635/667 nm fluorescence (AID 1139). The following applies: small-molecule microarray binding, fluorescence 635/667; higher = more signal.
Experiment [9] has as its system wheat germ agglutinin (Triticum aestivum), Alexa647-labelled. The experiment can be described thus: wheat germ agglutinin binders on compound microarrays, profiling panel, artefact control for SMM control-protein annotation, biochemical, small-molecule microarray, 635/667 nm fluorescence (AID 1140).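 Also: score merges 667 nm feature emission with signal to noise over triplicate slides.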 The following applies: WGA-A647 binding, 635 nm fluorescence, higher = more signal.

The target of experiment [10] is Luciferin 4-monooxygenase (Photinus pyralis) (UniProt P08659). The experiment can be described thus: firefly luciferase enzyme inhibitors, primary screen, biochemical, luminescence, purified enzyme, 2006 set (AID 1141).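 Also: cell-free assay with purified firefly luciferase at 100 ng per well in PBS; test concentration not given here.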 As to conditions: SteadyGlo luminescence, 30 min, higher = more signal, called active from +8 up or from −8 down.
Chain of Luciferin 4-monooxygenase (Photinus pyralis) (P08659 whole entry, looked up): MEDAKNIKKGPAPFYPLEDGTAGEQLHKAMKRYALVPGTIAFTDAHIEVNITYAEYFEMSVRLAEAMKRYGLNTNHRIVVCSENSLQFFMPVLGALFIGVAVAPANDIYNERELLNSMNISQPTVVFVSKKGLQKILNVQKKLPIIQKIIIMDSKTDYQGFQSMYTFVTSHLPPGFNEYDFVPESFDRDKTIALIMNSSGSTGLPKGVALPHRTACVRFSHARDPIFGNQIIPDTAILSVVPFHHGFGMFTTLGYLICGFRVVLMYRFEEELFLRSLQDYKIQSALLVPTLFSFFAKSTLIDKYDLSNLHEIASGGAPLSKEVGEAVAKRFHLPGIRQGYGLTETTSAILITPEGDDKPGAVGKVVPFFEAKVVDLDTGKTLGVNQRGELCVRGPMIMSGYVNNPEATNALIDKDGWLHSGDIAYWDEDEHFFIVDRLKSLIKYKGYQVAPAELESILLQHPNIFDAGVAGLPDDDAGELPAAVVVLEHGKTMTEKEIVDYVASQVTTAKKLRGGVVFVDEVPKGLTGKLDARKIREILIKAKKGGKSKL
Experiment [11] deals with Wnt5a (protein binding on small-molecule microarray). Kind of experiment: Wnt5a binders on small-molecule microarray, primary screen, biophysical, 635/667 nm fluorescence (AID 1142).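 Also: fluorescence read at 667 nm with signal to noise per printed feature.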 The following applies: 635 nm fluorescence, higher = more signal.
Experiment [12] in a line: cell viability in Huh7 cells, primary screen, cytotoxicity control for HCV replication inhibitor project, CellTiter-Glo luminescence, basal, 48 h (AID 1143).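 Also: Huh7 hepatoma cells carrying a hepatitis C replication reporter with no stimulus; test concentration not given here.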 The following applies: Huh7 HCV replicon, higher = more signal, called active from +8 up or from −8 down.
The nature of experiment [13]: P. aeruginosa biofilm formation inhibitors, primary screen, PAO1 strain, BacTiter-Glo luminescence, LB-PBS (AID 1144). The following applies: 12 h, higher = more signal.
Experiment [14] can be described thus: CREB reporter modulators without forskolin, primary screen, cell-based, PC12, CRE-LacZ reporter, unstimulated (AID 1145). As to conditions: no forskolin, luminescence, 4.5 h, higher = more signal, called active from +8 up or from −8 down.
Experiment [15] can be described thus: CREB reporter modulators under forskolin, primary screen, cell-based, PC12, CRE-LacZ reporter, forskolin-stimulated (AID 1146).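 Also: PC12 cells with 6xCRE LacZ reporter stimulated by forskolin 10 µM; beta-galactosidase reporter signal reflecting CREB driven transcription.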 The following applies: luminescence, 4.5 h, higher = more signal, called active from +8 up or from −8 down.
Experiment [16] addresses Streptavidin (Streptomyces avidinii) (UniProt P22629). Kind of experiment: streptavidin binders on small-molecule microarray, primary screen, artefact control for SMM compound annotation, biophysical, 635/667 nm fluorescence (AID 1147).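 Also: signal reflects streptavidin binding to arrayed compounds as a control protein.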 As to conditions: streptavidin binding, higher = more signal.
Experiment [17] can be described thus: small-molecule binders of probe aInhba, primary screen, biochemical, small-molecule microarray, 635/667 nm fluorescence (AID 1148).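 Also: score merges 667nm spot fluorescence with signal-to-noise for antibody binding to printed compounds.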 As to conditions: higher = more signal.
Experiment [18] addresses Torsin-1A (Homo sapiens) (UniProt O14656). The experiment can be described thus: torsin A binders from cell lysate, primary screen, small-molecule microarray, wild-type, 635/667 nm (AID 1149). The following applies: COS7 hTOR1A-WT lysate, 635 nm fluorescence, higher = more signal.
Experiment [19] shares this target. Kind of experiment: small-molecule binders of mutant TOR1A in lysate, primary screen, cell lysate, small-molecule microarray, COS7 lysate, 635/667 nm fluorescence (AID 1150).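 Also: score pools 667 nm emission and signal to noise measuring lysate protein binding.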 The following applies: COS7 hTOR1A mutant lysate, 635 nm fluorescence, higher = more signal.
Experiment [20] concerns Sonic hedgehog protein (Shh). Kind of experiment: small-molecule binders of Shh protein, primary screen, biochemical, small-molecule microarray, 635/667 nm fluorescence (AID 1151).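 Also: Shh protein binding to compounds spotted on small-molecule microarray slides; score combines spot fluorescence intensity with signal-to-noise across triplicate slides.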 The following applies: small-molecule microarray binding, 635 nm fluorescence; higher = more signal.

Activity calls are given as the source filed them. Unless noted, no rule for the calls is given here.

Chain of Fibroblast growth factor 2 (Homo sapiens) (P09038 whole entry, looked up): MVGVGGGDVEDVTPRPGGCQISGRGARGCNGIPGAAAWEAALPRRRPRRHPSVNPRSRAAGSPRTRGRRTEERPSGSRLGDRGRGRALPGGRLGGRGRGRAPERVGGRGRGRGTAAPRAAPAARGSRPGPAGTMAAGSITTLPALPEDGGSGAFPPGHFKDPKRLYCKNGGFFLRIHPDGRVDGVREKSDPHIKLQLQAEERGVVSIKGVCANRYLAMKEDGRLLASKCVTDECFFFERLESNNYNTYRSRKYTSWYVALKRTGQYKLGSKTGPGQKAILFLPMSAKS
Chain of Focal adhesion kinase 1 (Homo sapiens) (Q05397 whole entry, looked up): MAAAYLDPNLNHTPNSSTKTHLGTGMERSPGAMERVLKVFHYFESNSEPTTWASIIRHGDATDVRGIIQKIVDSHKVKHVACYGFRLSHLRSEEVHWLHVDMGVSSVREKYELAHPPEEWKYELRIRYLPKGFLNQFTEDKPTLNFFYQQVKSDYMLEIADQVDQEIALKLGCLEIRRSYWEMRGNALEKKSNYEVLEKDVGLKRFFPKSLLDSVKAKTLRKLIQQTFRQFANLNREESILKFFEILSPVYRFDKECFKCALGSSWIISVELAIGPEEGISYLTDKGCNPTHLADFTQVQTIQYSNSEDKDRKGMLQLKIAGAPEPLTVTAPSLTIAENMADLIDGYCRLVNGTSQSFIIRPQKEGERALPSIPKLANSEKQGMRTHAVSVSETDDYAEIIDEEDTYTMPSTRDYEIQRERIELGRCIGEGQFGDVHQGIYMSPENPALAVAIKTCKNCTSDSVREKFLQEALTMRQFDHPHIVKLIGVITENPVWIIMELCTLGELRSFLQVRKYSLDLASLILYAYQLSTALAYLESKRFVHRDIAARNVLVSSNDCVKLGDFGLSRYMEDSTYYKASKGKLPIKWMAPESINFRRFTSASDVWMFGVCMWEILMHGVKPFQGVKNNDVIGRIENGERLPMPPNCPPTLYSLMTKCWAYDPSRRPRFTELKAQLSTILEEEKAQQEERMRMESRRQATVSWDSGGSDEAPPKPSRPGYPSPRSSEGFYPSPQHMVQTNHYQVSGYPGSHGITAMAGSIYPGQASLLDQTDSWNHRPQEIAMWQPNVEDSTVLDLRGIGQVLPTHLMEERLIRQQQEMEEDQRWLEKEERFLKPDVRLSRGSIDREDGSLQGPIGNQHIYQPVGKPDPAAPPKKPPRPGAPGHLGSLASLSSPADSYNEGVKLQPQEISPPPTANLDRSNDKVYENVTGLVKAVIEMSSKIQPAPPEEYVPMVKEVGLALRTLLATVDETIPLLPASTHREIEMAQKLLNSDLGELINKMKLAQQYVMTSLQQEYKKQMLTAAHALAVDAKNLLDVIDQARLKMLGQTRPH
Chain of Torsin-1A (Homo sapiens) (O14656 whole entry, looked up): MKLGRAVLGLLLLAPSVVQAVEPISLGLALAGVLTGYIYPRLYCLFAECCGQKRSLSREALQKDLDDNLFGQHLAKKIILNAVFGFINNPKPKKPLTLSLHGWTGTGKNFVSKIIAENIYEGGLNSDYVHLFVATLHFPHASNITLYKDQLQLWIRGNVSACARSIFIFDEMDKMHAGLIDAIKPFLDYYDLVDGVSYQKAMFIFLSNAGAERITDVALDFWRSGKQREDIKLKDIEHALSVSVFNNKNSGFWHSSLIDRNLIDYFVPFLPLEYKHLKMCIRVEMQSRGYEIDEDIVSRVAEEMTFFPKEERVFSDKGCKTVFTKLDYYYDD
Chain of Follistatin (Homo sapiens) (P19883 whole entry, looked up): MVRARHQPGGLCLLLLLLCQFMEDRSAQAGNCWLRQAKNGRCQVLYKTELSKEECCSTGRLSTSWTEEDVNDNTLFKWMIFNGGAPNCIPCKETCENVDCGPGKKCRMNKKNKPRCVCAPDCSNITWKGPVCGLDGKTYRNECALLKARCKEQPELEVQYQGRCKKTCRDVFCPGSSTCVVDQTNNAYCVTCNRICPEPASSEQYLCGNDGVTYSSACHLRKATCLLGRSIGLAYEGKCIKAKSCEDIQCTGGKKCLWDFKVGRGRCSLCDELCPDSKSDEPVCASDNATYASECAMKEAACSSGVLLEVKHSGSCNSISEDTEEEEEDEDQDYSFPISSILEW
Chain of Streptavidin (Streptomyces avidinii) (P22629 whole entry, looked up): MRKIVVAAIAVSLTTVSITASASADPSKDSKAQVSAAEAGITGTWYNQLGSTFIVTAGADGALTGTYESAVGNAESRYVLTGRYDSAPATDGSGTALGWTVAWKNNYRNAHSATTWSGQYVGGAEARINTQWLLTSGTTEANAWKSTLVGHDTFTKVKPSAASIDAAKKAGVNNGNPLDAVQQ

With `COc1cccc([C@@H]2Oc3ccc(OC)cc3C(=O)[C@H]2O)c1`, the composite z-score in experiment [1] worked out at 0.575; in experiment [2], 0.193; in [3] it was 0.0207; in [4], 0.823; in [5], 0.536; in experiment [6], 0.449. Moreover, the composite z-score is 0.678 in experiment [8]; -0.173 in experiment [9]; 0.115 in experiment [11]; 2.33 in [16]; -0.152 in [17]; 0.496 in experiment [18]. For the same molecule, the composite z-score in experiment [19] is 0.42; in experiment [20] it was 0.813. For the same molecule, the z-score in experiment [7] was -1.54; in experiment [10], -1.6 (inactive); in experiment [12], -4.86 (inactive); in experiment [13] it was -1.15 (inactive); in [14], 5.45 (inactive); in [15] it was -0.344 (inactive).
Take `CCC(=O)[C@@]1(O)C(=O)N2C(=C3C(=O)OCC[C@@H]31)N(Cc1ccccc1)C(C)=C(C(=O)OC)[C@H]2c1ccccc1`: the composite z-score amounted to 0.188 in experiment [1]; 0.405 in experiment [2]; 1.08 in experiment [3]; 0.375 in experiment [4]; 0.538 in experiment [5]; 0.465 in [6]. In addition, the composite z-score in experiment [8] is 0.436; in [9], 0.0183; in [11], -0.308; in experiment [16], 0.565; in experiment [17] it was 0.0633; in experiment [18] it was 0.578. Besides, the values for the composite z-score in [19] and in experiment [20] were 0.224 and 0.438, respectively. Moreover, the z-score is 0.523 in [7]; -0.901 (inactive) in experiment [10]; 0.321 (inactive) in [12]; -1.51 (inactive) in [13]; 0.513 (inactive) in [14]; -0.205 (inactive) in experiment [15].
With `O=C(NN=C1C[C@@H](O)[C@@H](O)[C@@H]2[C@@H]3C(=O)N(C[C@@H]4CCCO4)C(=O)[C@@H]3CC[C@H]12)OCc1ccccc1`, the composite z-score in experiment [1] was -0.0516; in experiment [2], 0.0327; in experiment [3], -0.147; in experiment [4], 0.271; in [5], -0.606; in experiment [6], -0.183. In addition, the composite z-score was -0.793 in experiment [8]; 0.717 in experiment [9]; -0.222 in experiment [11]; 0.281 in [16]; -0.341 in experiment [17]; 0.146 in experiment [18]. For the same molecule, the composite z-score is 0.219 in experiment [19] and -0.824 in [20]. Also, the z-score in experiment [7] is -0.0539; in experiment [10], 0.304 (inactive); in [12], 0.348 (inactive); in experiment [13], 0.458 (inactive); in experiment [14], -0.834 (inactive); in experiment [15] it was -0.105 (inactive).
With `C[C@H]1COC(=O)[C@@H]2CCCN2C(=O)[C@@H](C)COC(=O)[C@H](Cc2ccccc2)NC1=O`, the composite z-score in experiment [1] stood at 0.305; in experiment [2], 0.767; in experiment [3], 0.0349; in experiment [4] it was 0.208; in [5], 0.42; in experiment [6], 0.458. Moreover, the composite z-score is 0.96 in experiment [8]; 0.111 in [9]; 0.0398 in experiment [11]; 0.0706 in experiment [16]; -0.045 in [17]; 0.146 in experiment [18]. The composite z-score in experiment [19] came out at 0.0507; in experiment [20], 0.515. Moreover, the z-score in [7] was -0.731; in experiment [10], 1.48 (inactive); in experiment [12], 0.257 (inactive); in experiment [13], -0.0355 (inactive); in [14] it was -0.468 (inactive); in experiment [15], 0.574 (inactive).
As for `CCCCC#C[C@@H]1C=C[C@H](OC(C)=O)[C@@H](COC(C)=O)O1`, the composite z-score in experiment [1] was 0.113; in experiment [2] it was 0.283; in [3], -0.0443; in experiment [4], 0.88; in experiment [5], 0.248; in experiment [6], 0.316. In addition, the composite z-score in [8] was 0.487; in [9], 0.219; in experiment [11], 0.03; in [16], 0.202; in [17] it was -0.154; in experiment [18], 0.568. Moreover, the composite z-score came to 0.234 in [19] and 0.437 in experiment [20]. The z-score was -0.79 in experiment [7]; -1.41 (inactive) in experiment [10]; -4.37 (inactive) in experiment [12]; 0.713 (inactive) in experiment [13]; -0.976 (inactive) in [14]; 2.86 (inactive) in [15].
As for `C=Cc1ccc([C@H]2N[C@H](C(=O)O)CC[C@@H]2C)cc1`, the composite z-score in experiment [1] is 0.126; in experiment [2], -1.47; in [3], -0.584; in [4], -0.719; in experiment [5] it was 0.632; in experiment [6], 0.486. The composite z-score was 0.431 in [8]; 0.388 in experiment [9]; -0.0905 in experiment [11]; -0.536 in experiment [16]; -0.0714 in [17]; -0.188 in experiment [18]. For the same molecule, the composite z-score in experiment [19] came out at 0.307; in experiment [20], 0.36. The z-score is 1.28 in [7]; -0.33 (inactive) in experiment [10]; 0.369 (inactive) in [12]; 0.53 (inactive) in experiment [13]; -0.346 (inactive) in experiment [14]; 0.179 (inactive) in [15].
`CC(C)=NO[C@H](C)c1cn([C@H](CO)Cc2ccccc2)nn1`: the composite z-score in experiment [1] is 1.28; in experiment [2], 0.464; in [3] it was 0.548; in experiment [4], 0.991; in experiment [5] it was 0.139; in [6], 0.137. The composite z-score in experiment [8] is 0.137; in experiment [9] it was -0.026; in experiment [11], -0.179; in [16], 1.14; in [17], -0.0178; in experiment [18], -0.232. The composite z-score in experiment [19] was 0.015; in experiment [20], -0.195. In addition, the z-score in experiment [7] was -0.34; in experiment [10] it was -1.69 (inactive); in experiment [12], -0.684 (inactive); in experiment [13], 0.159 (inactive); in experiment [14], 1.61 (inactive); in experiment [15], 0.112 (inactive).
For the molecule `COC(=O)CC=C[C@@H](C)[C@@H](C=NOC[C@@H](O)[C@H]1O[C@@H]2OC(C)(C)O[C@@H]2[C@H]1O)NS(=O)(=O)c1ccc(C)cc1`, the composite z-score is 1.93 in experiment [1]; 0.607 in [2]; -0.196 in experiment [3]; -0.174 in [4]; 0.597 in [5]; 0.276 in experiment [6]. In addition, the composite z-score in [8] was 0.223; in [9] it was 0.0146; in experiment [11], 0.242; in experiment [16], -0.0169; in experiment [17], 0.163; in experiment [18], 0.92. For the same molecule, the composite z-score turned out to be 0.387 in experiment [19] and 0.288 in experiment [20]. In addition, the z-score is -0.656 in [7]; 0.543 (inactive) in experiment [10]; 0.0198 (inactive) in [12]; 0.603 (inactive) in [13]; -0.245 (inactive) in experiment [14]; 0.285 (inactive) in experiment [15].
On to `COC(=O)[C@H]1O[C@@H](c2c(OC)c(OC)c(C)c(OC)c2OC)[C@H](C)[C@@H](O)[C@H]1C`, for which the composite z-score in experiment [1] stood at 0.377; in experiment [2] it was 0.998; in experiment [3] it was 0.169; in experiment [4], 0.902; in [5], 0.694; in experiment [6], 0.577. Moreover, the composite z-score in [8] was found to be 1.08; in experiment [9], 0.526; in experiment [11], 0.2; in experiment [16], 0.353; in experiment [17], 0.141; in experiment [18] it was 0.859. Also, the composite z-score in experiment [19] was 0.295; in experiment [20], 0.434. Further, the z-score is 0.274 in experiment [7]; -0.246 (inactive) in experiment [10]; 0.299 (inactive) in [12]; -0.895 (inactive) in experiment [13]; 0.564 (inactive) in experiment [14]; 1.12 (inactive) in [15].
